Measured values as given in PubChem BioAssay (NCI).
The panel holds about 79,000 compounds, 15% with a hit somewhere; the sample as a whole holds those more often. Unmarked numbers belong to inactive results. Activity calls are given as the source filed them. Rule as the data show it: active = growth inhibition above about 70%; inactive = the rest.

Experiments:
[1] = NCI Yeast Anticancer Drug Screen. Data for the rad50 strain (AID 155);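 also: 0% = growth of vehicle-only cultures of the same strain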; conditions: S. cerevisiae rad50 strain growth inhibition, hits give high values
Procedure, shortened: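 Relative growth inhibition (compound vs vehicle) was measured in yeast with a defined repair-gene alteration.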

[2] = NCI Yeast Anticancer Drug Screen. Data for the mec2-1 strain (AID 157); conditions: S. cerevisiae mec2-1 strain, hits give high values
Procedure, shortened: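 Yeast mec2-1 mutant treated with compound. Readout: growth inhibition vs vehicle controls.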

[3] = NCI Yeast Anticancer Drug Screen. Data for the sgs1 mgt1 strain (AID 161);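 also: 0% = growth of cultures given vehicle only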; conditions: S. cerevisiae sgs1 mgt1 strain, hits give high values
Procedure, shortened: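 Mutant yeast exposed to compound; growth scored against vehicle-only wells.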

[4] = NCI Yeast Anticancer Drug Screen. Data for the cln2 rad14 strain (AID 165);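 also: 0% = growth equal to vehicle treated cultures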; conditions: S. cerevisiae cln2 rad14 strain, hits give high values
Procedure, shortened: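 cln2 rad14 yeast strain; compound exposure; growth inhibition read vs vehicle controls.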

[5] = NCI Yeast Anticancer Drug Screen. Data for the bub3 strain (AID 167); conditions: S. cerevisiae bub3 mutant strain, hits give high values
Procedure, shortened: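 Screening used yeast with an engineered genetic alteration affecting cell cycle control. Compound-exposed cultures were compared with vehicle cultures, and reduced growth was taken as inhibition.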

[6] = NCI Yeast Anticancer Drug Screen. Data for the mlh1 rad18 strain (AID 175); conditions: S. cerevisiae mlh1 rad18 strain growth inhibition, hits give high values
Procedure, shortened: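 Yeast w/ defined DNA-repair lesions; compound exposure; growth vs vehicle controls → % inhibition.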

[7] = at 5.0 µM (retest, dose inferred, filed as 0.5)
[8] = at 50.0 µM (retest, dose inferred, filed as 5.0)

| SMILES | growth inhibition [1, 7] | growth inhibition [1, 8] | growth inhibition ([1]; at 50.0 µM) | growth inhibition [2, 7] | growth inhibition [2, 8] | growth inhibition ([2]; at 50.0 µM) | growth inhibition [3, 7] | growth inhibition [3, 8] | growth inhibition ([3]; at 50.0 µM) | growth inhibition [4, 7] | growth inhibition [4, 8] | growth inhibition ([4]; at 50.0 µM) | growth inhibition [5, 7] | growth inhibition [5, 8] | growth inhibition ([5]; at 50.0 µM) | growth inhibition [6, 7] | growth inhibition [6, 8] | growth inhibition ([6]; at 50.0 µM) |
| --- | --- | --- | --- | --- | --- | --- | --- | --- | --- | --- | --- | --- | --- | --- | --- | --- | --- | --- |
| COc1ccc(Cc2ccccc2C(=O)O)c2ccccc12 | 97% (active) | 96% (active) | 99.1% (active) | 98% (active) | 98% (active) | 99.2% (active) | 97% (active) | 99% (active) | 99.5% (active) | 95% (active) | 96% (active) | 98.7% (active) | 96% (active) | 98% (active) | 98.9% (active) | 97% (active) | 98% (active) | 99% (active) |
| CC(SC1=CC(=O)c2c(Cl)ccc(O)c2C1=O)C(=O)O (stereo not given) | 10% | 13% | 5.7% | 2% | 16% | 1.25% | 22% | 30% | -25.1% | -9% | 7% | -47.5% | 0% | 17% | 6% | 3% | 26% | 8.35% |
| Cc1cccc2c1nc1ccccc1[n+]2C | -2% | 97% (active) | 98.3% (active) | 7% | 97% (active) | 97.7% (active) | -2% | 97% (active) | 98.5% (active) | 2% | 96% (active) | 87.8% (active) | -2% | 91% (active) | 98.2% (active) | 6% | 95% (active) | 97.5% (active) |
| CC(C)C1(C)C(C#N)(C#N)C1(C#N)C#N | -94% | 94% (active) | 79.8% (active) | -35% | 92% (active) | 91.5% (active) | -46% | 90% (active) | 95.5% (active) | -46% | 22% | 48.4% | -39% | 91% (active) | 92% (active) | -77% | 94% (active) | 95.8% (active) |
| CCCCCCC[CH2][Sn]([CH2]CCCCCCC)([O]c1cccc2cccnc12)[O]c1cccc2cccnc12 | 21% | 21% | 89.7% (active) | 18% | 18% | 87.7% (active) | 14% | 14% | 89.7% (active) | 9% | 9% | 85.4% (active) | 4% | 4% | 90.1% (active) | 10% | 10% | 86.3% (active) |
| CCOC(=O)OCCSCCOC(=O)OCC | -14% | 19% | -4.35% | -12% | 36% | 17.6% | -5% | 8% | 14.2% | 15% | -6% | 13.8% | -9% | 18% | 19% | 0% | 47% | -9.65% |
| CN1c2ccccc2C(=O)NC1c1ccc([N+](=O)[O-])s1 (stereo not given) | -9% | 53% | 63.5% | 7% | 8% | 41% | -19% | 32% | 71.8% (active) | 11% | 23% | 33.4% | -47% | 35% | 57% | -22% | 63% | 73.1% (active) |
| O=C(C(/C=N\C(=S)Nc1ccccc1Cl)=C(/O)c1ccccc1)c1ccccc1 | 86% (active) | 99% (active) | 99.4% (active) | 81% (active) | 100% (active) | 99% (active) | 55% | 99% (active) | 99.3% (active) | 95% (active) | 99% (active) | 98.4% (active) | 99% (active) | 99% (active) | 99.3% (active) | 90% (active) | 99% (active) | 99.1% (active) |
| COc1cc(CC#N)c(NC(C)=O)cc1OC | 0% | -4% | -2.3% | -41% | -3% | 28.6% | 0% | -2% | -8.45% | 1% | -2% | 41% | -7% | -7% | 6.05% | -1% | -3% | 9.1% |
| Cc1ccc2nc(CC(=O)c3cccnc3)c(CC(=O)c3cccnc3)nc2c1 | 7% | 95% (active) | 76.3% (active) | 12% | 94% (active) | 63.2% | -1% | 87% (active) | 66.7% | 14% | 96% (active) | 76.3% (active) | 8% | 93% (active) | 60.7% | 1% | 91% (active) | 60.5% |
